ChEMBL document CHEMBL3988442, “University of Dundee, Small-Polar-MMV Screening Library” (2021)
Hit rate of the full screen: of about 48,000 compounds, about 13,000 (27%) showed an effect of 50% or more. The list shows a part of the results.

Test system: Wolbachia pipientis
Experiment: Anti-Wolbachia Cell-Based Screen
Assay type: functional
Set-up: scale not given: in the data most compounds retested in dose-response had high values
Conditions: 5 µM

Which “Percent Effect” value does the source give for `COCCN(C)S(=O)(=O)c1cc(C)cc(F)c1` here?
The value was -0.1957%.

How did the “Percent Effect” value turn out when `CCn1ccnc1CN1CCN(CC(=O)NC(=O)NC2CC2)CC1` was run?
The value was -16.24%.

How did the “Percent Effect” value turn out when `Cc1cc(NCCS(C)(=O)=O)n2nc(C)cc2n1` was run?
Its value is -11.18%.

How did the “Percent Effect” value turn out when `CC(NC(=O)CCc1nc(C(C)(C)C)no1)c1nnc2n1CCC2` (stereo not drawn) was run?
The value was 1.388%.

For `Cc1ccc(-c2nc(CSCCC(=O)NC(N)=O)co2)cc1`, which “Percent Effect” value is on record?
Its value is 98.78%.

Which “Percent Effect” value does the source give for `CCN1CC(C(=O)NC(C)(C)CNC(=O)OC(C)(C)C)CC1=O` (stereo not drawn) here?
The value was -0.2967%.

`CC(CNC(=O)c1cnc[nH]1)Oc1ccccc1Br` (stereo not drawn) was tested. Which “Percent Effect” value did it give?
Its value is 110.9%.

How did the “Percent Effect” value turn out when `CN1CCN(CCNC(=O)C(OC2CCCC2)c2ccccc2)CC1` (stereo not drawn) was run?
The value was -1.077%.

With `O=C(N1CCOCC1)[C@@]12CCO[C@@H]1CCN(CC1CCCCC1)C2.O=C(O)C(F)(F)F` as the compound, how does the “Percent Effect” value read?
The value was 16.73%.

For `CC(OCC1CC1)C(=O)N1CCCN(Cc2cnn(C)c2)CC1` (stereo not drawn), which “Percent Effect” value is on record?
The value was 6.432%.

How did the “Percent Effect” value turn out when `Cc1cnc(CNCc2cnc(-c3ccccc3C)s2)cn1` was run?
The value was 2.85%.

With `COc1cccc(CC(=O)N2CCc3ncnc(C)c3CC2)c1` as the compound, how does the “Percent Effect” value read?
The value was -6.07%.

Which “Percent Effect” value does the source give for `CCc1nc(C)c(CN2CCN(c3ncnc4c(C)csc34)CC2)[nH]1` here?
The value was 6.188%.

Which “Percent Effect” value does the source give for `COc1ncc(C2(O)CCN(Cc3cccc(F)c3F)CC2)c(OC)n1.Cl` here?
Its value is 130.5%.

For `CS(=O)(=O)CCNC(=O)C1(c2cccc(Cl)c2)CCCCC1`, which “Percent Effect” value is on record?
The value was 4.174%.

`Cc1cc(NC(=O)NCC(c2ccccc2)N2CCOCC2)n(C)n1` (stereo not drawn) was tested. Which “Percent Effect” value did it give?
Its value is 108.2%.

For `O=C(NCC(O)COc1ccc(F)cc1)C1(c2ccc(F)cc2)CC1` (stereo not drawn), which “Percent Effect” value is on record?
Its value is 2.033%.

For `CN(Cc1nccs1)c1nccc(N2CCN[C@H]3CS(=O)(=O)C[C@H]32)n1`, which “Percent Effect” value is on record?
The value was -5.478%.

`COCC(=O)N1CC[C@@H]2CN(Cc3cccc(Cl)c3)S(=O)(=O)[C@@H]2CC1` was tested. Which “Percent Effect” value did it give?
The value was -12.94%.

`Cc1ccc(CNC(=O)NC2CCC(O)CC2)c(N2CCCC2)c1` (stereo not drawn) was tested. Which “Percent Effect” value did it give?
The value was -1.85%.

Which “Percent Effect” value does the source give for `CC1(c2ccccc2)CCC(=O)N(CCN2CCOCC2)C1` (stereo not drawn) here?
The value was 8.315%.

For `COc1ccnc(CN2CCCC(CCc3ccc(F)cc3)C2)c1OC` (stereo not drawn), which “Percent Effect” value is on record?
The value was -12.62%.

For `Cc1cccc(CNC(=O)CC2CCN(Cc3ccccn3)CC2)n1`, which “Percent Effect” value is on record?
Its value is 99.8%.

With `Cc1ccc(CN2CCC3(CCC3NC(=O)c3ccn(C)c3)CC2)s1.O=C(O)C(F)(F)F` (stereo not drawn) as the compound, how does the “Percent Effect” value read?
Its value is 90.78%.

Which “Percent Effect” value does the source give for `CCC(C)C(=O)NCc1ccc(-n2cncn2)nc1` (stereo not drawn) here?
The value was -5.498%.

`N#CCCN(C(=O)CN1CCCC1Cc1ccccc1)c1ccccc1` (stereo not drawn) was tested. Which “Percent Effect” value did it give?
The value was 14.76%.

`Cc1nc([C@@H]2C[C@@H]3CCN(Cc4cnn(C)c4)C[C@H]3O2)sc1C` was tested. Which “Percent Effect” value did it give?
The value was -0.8686%.

Which “Percent Effect” value does the source give for `Cc1cc2cc(CNC3CCN(S(C)(=O)=O)CC3)oc2cc1C` here?
The value was -4.149%.

`O=C(C1CCC1)N1CCC2(COCc3cnc(N4CCOCC4)nc32)C1` (stereo not drawn) was tested. Which “Percent Effect” value did it give?
Its value is -15.94%.

`CCn1cnnc1CNC(=O)N(C)Cc1cccc(OC(F)F)c1` was tested. Which “Percent Effect” value did it give?
The value was 110.2%.

For `Cc1ccccc1NC(=O)N1CC[C@@H]2CN(CC(C)C)S(=O)(=O)[C@@H]2CC1`, which “Percent Effect” value is on record?
Its value is -60.79%.

For `CSCCC(=O)N1CCC(c2nccn2CCN(C)C)CC1`, which “Percent Effect” value is on record?
The value was -6.399%.

Which “Percent Effect” value does the source give for `Cn1cc(CN2CCCC(CCc3ccccc3C(F)(F)F)C2)cn1` (stereo not drawn) here?
Its value is 9.578%.

Which “Percent Effect” value does the source give for `CCN(C(=O)c1nc2c(s1)CCCN2c1ccc(C)nn1)C(C)C` here?
Its value is 87.32%.

For `O=C([C@H]1CCCO1)N1CCN(Cc2cccnc2)c2ncccc2C1`, which “Percent Effect” value is on record?
Its value is 109.6%.

Which “Percent Effect” value does the source give for `Cl.Cl.O[C@@H]1C[C@@](CNCc2ccc(Cl)cc2)(COc2cccnc2)C[C@@H]1O` here?
Its value is -11.4%.

How did the “Percent Effect” value turn out when `CC(=O)N(Cc1noc(C)n1)C1CCN(Cc2ccccn2)C1` (stereo not drawn) was run?
The value was 104.4%.

For `O=C(Cn1cccn1)NCC1(c2ccccc2)CC1`, which “Percent Effect” value is on record?
Its value is 8.498%.

`CCC(C)N1CCc2c(C(=O)N3CCOCC3)n[nH]c2C1` (stereo not drawn) was tested. Which “Percent Effect” value did it give?
Its value is -26.93%.

Which “Percent Effect” value does the source give for `CN(C)CCN1CCOCC12CCN(C(=O)C1CC1)CC2.O=C(O)C(F)(F)F.O=C(O)C(F)(F)F` here?
The value was 105.8%.

With `Cc1cccnc1N1CCN(C(=O)C(C)n2ccnc2C(C)C)CC1` (stereo not drawn) as the compound, how does the “Percent Effect” value read?
The value was -23.9%.

Which “Percent Effect” value does the source give for `CC(C)CNC(=O)c1nc2c(s1)CCN(C(=O)c1ccc(Cl)cc1)CC2` here?
The value was -4.208%.

For `Cc1cc(CN2CCCC2Cn2cncn2)no1` (stereo not drawn), which “Percent Effect” value is on record?
Its value is 1.75%.

With `COC[C@H]1CN(CC2CC2)C(=O)[C@@H]2CCN(Cc3ccoc3)CC[C@H]12.O=C(O)C(F)(F)F` as the compound, how does the “Percent Effect” value read?
The value was -27.64%.

Which “Percent Effect” value does the source give for `Cc1noc2ncc(S(=O)(=O)Nc3cc(C(C)(C)C)n[nH]3)cc12` here?
Its value is -0.8197%.

For `O=C(CC(F)(F)F)NC(c1ccc(Cl)cc1)c1ncon1` (stereo not drawn), which “Percent Effect” value is on record?
The value was 11.91%.

Which “Percent Effect” value does the source give for `COCC1CN(Cc2cc(C)on2)Cc2cn(CC3CCCC3)nc21.O=C(O)C(F)(F)F.O=C(O)C(F)(F)F` (stereo not drawn) here?
The value was 1.452%.

`CCCS(=O)(=O)N1CC[C@H]2OCC[C@@]2(c2nnc(C)o2)C1` was tested. Which “Percent Effect” value did it give?
The value was -9.465%.

For `CN(C)C(=O)N1C[C@@H]2CC[C@H](C1)N(C/C=C/c1ccc(F)cc1)C2`, which “Percent Effect” value is on record?
The value was 7.662%.

With `CC(C)C(=O)N1CCCC(Cc2ncccn2)C1` (stereo not drawn) as the compound, how does the “Percent Effect” value read?
Its value is 110.8%.

How did the “Percent Effect” value turn out when `CCN(CC(C)C#N)C(=O)c1cccc(COc2ccc(C)nc2)c1` (stereo not drawn) was run?
The value was 11.78%.

Which “Percent Effect” value does the source give for `CNC(=O)CCNC(=O)Nc1cccc(Cl)c1SC(F)F` here?
The value was -9.606%.

For `CC1(C)CC(CN2CCC3(CCC(=O)N(C4CCC4)C3)CC2)CCO1` (stereo not drawn), which “Percent Effect” value is on record?
Its value is -1.352%.

For `Cn1nnn(-c2ccc(NS(=O)(=O)c3ccc(Br)cc3)cc2)c1=O`, which “Percent Effect” value is on record?
The value was -3.296%.

Which “Percent Effect” value does the source give for `CCn1c(CN2CCC(O)(c3ccc4c(c3)OCO4)CC2)cnc1SC.O=C(O)CC(O)(CC(=O)O)C(=O)O` here?
The value was 113.8%.

How did the “Percent Effect” value turn out when `COc1ccc(OC)c(CNc2nnc(C(C)(C)C)o2)c1` was run?
Its value is 112.6%.

For `CC(C)c1noc(CCC(=O)Nc2cc(F)ccc2F)n1`, which “Percent Effect” value is on record?
Its value is 6.757%.

`COc1cccc(CN2CCCC(Nc3cccc(F)c3)C2)c1O` (stereo not drawn) was tested. Which “Percent Effect” value did it give?
Its value is -12.95%.

Which “Percent Effect” value does the source give for `O=S(=O)(NC1CCCN(c2ncccn2)C1)N1CCCCCC1` (stereo not drawn) here?
The value was -17.91%.

`CN(C)C(=O)COCC1CN(Cc2ccco2)Cc2ncn(C)c21.O=C(O)C(F)(F)F.O=C(O)C(F)(F)F` (stereo not drawn) was tested. Which “Percent Effect” value did it give?
The value was 91.74%.

For `CN(C)C(=O)NCc1cc(=O)n2c(n1)CN(Cc1ccoc1)CCC2.O=C(O)C(F)(F)F`, which “Percent Effect” value is on record?
Its value is 87.23%.

For `CC(C)c1nc(C2CCCN(c3nccc(N4CCCC4)n3)C2)no1` (stereo not drawn), which “Percent Effect” value is on record?
The value was -3.198%.

For `Cn1cnc2cc(C(=O)N3CCC(c4ccccc4C(=O)O)C3)cnc21` (stereo not drawn), which “Percent Effect” value is on record?
Its value is 0.5169%.

How did the “Percent Effect” value turn out when `CC(C)S(=O)(=O)NCc1cccnc1Oc1ccc(F)cc1F` was run?
Its value is -8.317%.

For `Cc1cc(CNC(=O)NC(C)c2ccc(N3CCOCC3)cc2)no1` (stereo not drawn), which “Percent Effect” value is on record?
The value was 1.457%.

Which “Percent Effect” value does the source give for `Cc1cccc(CN2C(=O)CCC23CCN(c2ccccn2)CC3)n1.O=C(O)C(F)(F)F.O=C(O)C(F)(F)F` here?
The value was 98.24%.

`Nc1nccc(C2CCN(c3cnccn3)C2)n1` (stereo not drawn) was tested. Which “Percent Effect” value did it give?
The value was 100.6%.

Which “Percent Effect” value does the source give for `COC(=O)NC1(C(=O)Nc2ccc(-c3cc[nH]n3)cc2)CCCC1` here?
The value was -10.93%.
